Results as given in PubChem BioAssay AID488896 (Broad Institute, 2010).
About 3,100 (0.97%) of roughly 320,000 compounds were called active.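 How the source made its calls: active means mean replicate inhibition of at least 70% and a set share of replicates each scoring 70 or more; inconclusive means meets just one of the two criteria; inactive means fails both criteria.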 Only a selection was taken, and actives are over-represented in it overall.

Target: Scavenger receptor class B member 1 (Mus musculus) (UniProt Q61009)
Assay: inhibitors of SR-BI mediated HDL lipid uptake, primary screen, ldlA[mSR-BI] cells, fluorescence, single point (AID 488896);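 further: 0% = median of neutral control wells and 100% = median of positive control wells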
Details: ldlA[mSR-BI] CHO cells, DiI-HDL uptake fluorescence, 3 h; at 12.5 µM; hits give high values

Scavenger receptor class B member 1 (Mus musculus), sequence (Q61009 whole entry, looked up): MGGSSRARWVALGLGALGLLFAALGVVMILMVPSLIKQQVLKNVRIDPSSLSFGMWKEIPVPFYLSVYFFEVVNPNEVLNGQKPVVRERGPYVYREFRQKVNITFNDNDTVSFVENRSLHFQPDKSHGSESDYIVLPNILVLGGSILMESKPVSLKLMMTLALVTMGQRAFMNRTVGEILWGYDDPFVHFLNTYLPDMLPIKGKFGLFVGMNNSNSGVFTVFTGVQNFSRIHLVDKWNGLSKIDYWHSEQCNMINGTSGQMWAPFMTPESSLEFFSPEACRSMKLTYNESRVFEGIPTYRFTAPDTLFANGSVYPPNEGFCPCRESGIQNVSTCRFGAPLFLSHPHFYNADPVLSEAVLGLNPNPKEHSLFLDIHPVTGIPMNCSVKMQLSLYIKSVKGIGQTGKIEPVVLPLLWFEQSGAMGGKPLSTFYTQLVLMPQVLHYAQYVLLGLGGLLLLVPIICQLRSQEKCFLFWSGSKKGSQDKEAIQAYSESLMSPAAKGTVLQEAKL

inhibition, inactive:
Cc1ccc(C)c(OCC(=O)N2CCN(C(=O)c3ccco3)CC2)c1 -10.6%
COc1cc(OC)cc(-c2sc3ccc(OC)cc3c2-c2ccc3cc[nH]c3c2)c1 58.8%
O=C(Cc1cc(=O)[nH][nH]1)N/N=C/c1ccccc1[N+](=O)[O-] -19.1%
O=C(Nc1ccccc1Cl)c1ccccc1S(=O)(=O)c1ccccc1[N+](=O)[O-] 4.02%
c1ccc(CCc2ccccn2)cc1 -7.77%
O=C(Cc1ccc(S(=O)(=O)N2CCOCC2)s1)Nc1ccc(Br)c(C(F)(F)F)c1 -43.4%
Cc1cccc(NC(=O)c2sc3nc(N4CCOCC4)c4c(c3c2N)CCCC4)c1 68%
COc1cc2c(cc1CNC[C@H]1O[C@@H](n3cnc(C(N)=O)n3)[C@H](O)[C@@H]1O)OCO2 -13.6%
CCOc1ccc(C(C)=O)cc1COC(=O)c1cnc(Cl)c(Cl)c1 -10.9%
Cc1ccc(NC(=O)c2ccccn2)cc1S(=O)(=O)N1CCOCC1 -25.4%
CCN(CC)c1ccc(C(=O)N/N=C/c2ccc(N3CCOCC3)cc2)cc1 25%
O=C(N/N=C/c1ccccn1)c1ccc(S(=O)(=O)N2CCCCCC2)cc1 10.6%
Cc1nc(N)nc(Cl)c1CCC1OCCO1 -19.5%
COc1ccc(-c2c(C)cc3oc(=O)cc(-c4ccccc4)c3c2C)cc1F 68.3%
O=C1OC(Oc2ccc(Br)cc2)(c2ccccc2)c2ccccc21 (configuration not stated) 0.981%
Cc1ccc(C)c(N2CCN(C(=O)CCCCn3c(=O)[nH]c4ccccc4c3=O)CC2)c1 16.6%
CCCN(CCC)S(=O)(=O)c1cc2c(cc1Br)CCN2C(=O)CC 7.1%
O=C1C[C@@H]2c3c(cccc3CN1Cc1ccccc1)C[C@@H](O)[C@H]2O -2.09%
COc1ccccc1NC(=O)c1cc(Cl)nc2ccccc12 66.5%
COc1ccc(C(=O)N(C)Cc2ccc(OC)c(OC)c2OC)cc1S(=O)(=O)N1CCOCC1 -8.86%
CNc1nc(=O)n(C2CCCO2)cc1C (configuration not stated) 0.704%
Cc1cc(C)cc(OCC(=O)NC(C)c2ccccc2)c1 (configuration not stated) -23.6%
O=C(Nc1ccc2ccccc2c1[N+](=O)[O-])c1ccccc1 14.4%
COc1ccc2c(c1)c(=Cc1ccc(N(C)C)cc1)c1cc(-c3ccccc3)[n+](C)n12 -63.4%
CC1C(C)N(C(=O)CCl)c2ccccc2N1C(=O)CCl (configuration not stated) -12%
O=C1NCC(Nc2ccccc2)C(=O)N1 (configuration not stated) -24.4%
O=[N+]([O-])c1ccc(N=NNc2ccc([N+](=O)[O-])cc2)cc1 -5.77%
CN(C)CCNC(=O)c1ccc(Cl)c2cc3ccccc3nc12 -8.43%
Cc1[nH]n(-c2ccccc2)c(=O)c1/C=N/NC(=O)c1ccoc1C 69.6%
COc1cc(C2c3cc4c(cc3C(O)C3COC(=O)C23)OCO4)cc(OC)c1OC (configuration not stated) -0.16%
COc1ccc(-c2nn(-c3ccccc3)cc2/C=N/Nc2ccccn2)cc1OC 50.1%
Cn1c(=S)sc2ccc3ccccc3c21 5.87%
C=CCOC(=O)N1CCC2CC1c1cc(-c3ccc(OC)cc3)ccc12 (configuration not stated) -4.14%
O=C(O)C(=Cc1ccccc1[N+](=O)[O-])c1ccccc1 0.653%
C(=N\Nc1ccc2ccccc2n1)/c1ccc2c(c1)OCO2 7.43%
O=C(NN=Cc1ccccc1)c1ccccc1 -4.39%
CCOc1cc(/C=N/NC(=O)c2cccc(S(=O)(=O)N3CCOCC3)c2)ccc1OCC(=O)N(C)C 23.7%
Cc1ccc(S(=O)(=O)c2cc3c(=O)n4cccc(C)c4nc3n(CCc3ccccc3)c2=N)cc1C -25.8%
COc1ccc(Cl)cc1C=CC=NNC(=O)c1ccncc1 70%
COc1ccc(NC(=S)NCCN2CCC(C)CC2)cc1 1.02%
Cc1cccc(C=CC(=O)c2ccc(Cl)cc2)c1 0.714%
CCOC(=O)N(Cc1ccccc1)C1CC1 1.61%
CCCN(CC(=O)Nc1ccccc1C)C(=O)c1ccc(OCC(=O)N2CCOCC2)c(OCC)c1 13.8%
Cc1cccc(Nc2nc(-c3ccccc3)cs2)n1 52.4%
CN(C)c1ccc(C2N(C)C(=O)c3ccccc3N2C)cc1 (configuration not stated) -4.86%

inhibition, active:
C=CCCC(=O)Nc1nc(C)c(-c2csc(Nc3ccc(Cl)cc3)n2)s1 104%
CC(C)OCCCNC(=O)c1ccc(C2SCC(=O)N2Cc2ccco2)cc1 (configuration not stated) 75.6%
Cc1cccc(NC(=O)c2sc(-c3ccccc3)nc2-c2ccc([N+](=O)[O-])cc2)c1 77.7%
CCOc1ccccc1NC(=O)Nc1cc(OC)ccc1OC 76.1%
CCOc1ccc(-c2nnn(CC(=O)N3CCN(c4ccc(OC)cc4)CC3)n2)cc1OCC 82%
CCOc1ccc(Nc2nc(Cl)nc(N3CCN(c4ccc(OC)cc4)CC3)n2)cc1 73.8%
Cc1cc([N+](=O)[O-])ccc1NC(=O)c1ccc(NC(=O)C(C)C)cc1 74.9%
O=C1Nc2ccc(Br)cc2/C1=N/N=C/C1=C(N2CCOCC2)C(=C\c2ccccc2)/CC1 147%
COc1ccc(C(CNC(=O)c2cccc(S(=O)(=O)Nc3ccccc3Cl)c2)N2CCOCC2)cc1 (configuration not stated) 79.7%
COc1ccc(-n2c(SCC(=O)NCc3ccco3)nnc2-c2c[nH]c3ccccc23)cc1 71.4%
CCCCC(=O)Nc1nc(C)c(-c2csc(Nc3ccc(Cl)cc3)n2)s1 103%
COc1ccc(CCNc2nc(-c3cccc(NC(C)=O)c3)cs2)cc1OC 75.5%
